PubChem BioAssay (Tox21)
Records with an inconclusive call do not appear. A call without a number means that no potency is given here. Calls of active or inactive are those of the source. Unless noted, calls come from the whole dose curve.

Experiments:
[1] = qHTS assay to identify small molecule agonists of the NFkB signaling pathway - cell viability counter screen (AID 1159515); note: series mostly up to about 61 µM; nearly all actives have a fitted effect of over 55% in size
Procedure, shortened: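 5 hr compound treatment of NFkB-bla ME-180 cells (2,000/well, seeded overnight beforehand), followed by reporter substrate for 1.5 hr. CellTiter-Glo added afterward; luminescence after 30 min RT.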

[2] = qHTS assay to identify small molecule agonists of the endoplasmic reticulum stress response signaling pathway (AID 1159516; active = well fitted activation curve with a large enough effect in the signal ratio in the repeat runs, not every such curve was filed as active; the % refers to the signal ratio)
Procedure, shortened: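 Reporter HeLa cells (ESRE-beta-lactamase) underwent 5 hr compound incubation at 37 C and 5% CO2 in quantitative HTS format. Detection followed 2 hr of FRET substrate loading at room temperature.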

[3] = qHTS assay to identify small molecule agonists of the endoplasmic reticulum stress response signaling pathway - cell viability counter screen (AID 1159517);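 note: HeLa cells carrying an ER stress response element beta-lactamase reporter; series mostly up to about 61 µM; nearly all actives have a fitted effect of over 50% in size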
Procedure, shortened: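 Luminescence readout: CellTiter-Glo, 30 min RT, same wells as the ESRE-bla reporter read. HeLa ESRE-bla, 1,500 cells/well, o/n 37 C; cpd 5 hr 37 C/5% CO2.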

[4] = qHTS assay to identify small molecule agonists of the AP-1 signaling pathway - cell viability counter screen (AID 1159525); note: nearly all actives have a fitted effect of over 55% in size; note: potency is the fitted concentration of half-maximal effect
Procedure, shortened: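 ME-180 AP-1-bla, 2500 cells/well, Opti-MEM + 0.5% dialyzed FBS; overnight 37 °C; cpd 15-pt titration, 5 h 37 °C; CellTiter-Glo 30 min RT; luminescence read; normalised to TOAB and DMSO controls.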

[5] = qHTS assay to identify small molecule agonists of the AP-1 signaling pathway (AID 1159526)
[6] = qHTS assay to identify small molecule antagonists of the vitamin D receptor (VDR) signaling pathway - cell viability counter screen (AID 743225; active = well fitted curve in the direction sought with a large enough effect in the repeat runs; an effect the other way counts as inactive or inconclusive; note: nearly all actives have a fitted effect of over 50% in size)
Procedure, shortened: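 Luminescent cell viability (CellTiter-Glo) in VDR-bla HEK 293T cells after 16 h compound exposure at 37C in the presence of 3 nM final 1-alpha,25-dihydroxy vitamin D3.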

[7] = qHTS assay to identify small molecule agonists of the vitamin D receptor (VDR) signaling pathway - cell viability counter screen (AID 743224; active = well fitted curve in the direction sought with a large enough effect in the repeat runs; an effect the other way counts as inactive or inconclusive; note: series mostly up to about 63 µM; nearly all actives have a fitted effect of over 50% in size)
Procedure, shortened: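 Here cell health was gauged by luminescent ATP detection (CellTiter-Glo, 30 min RT) in VDR-bla cells that had been incubated with test compounds for 16 h at 37C and 5% CO2.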

[8] = target: Nuclear receptor ROR-gamma (Homo sapiens) (UniProt P51449); test: qHTS assay to identify small molecule antagonists of the retinoid-related orphan receptor gamma (ROR-gamma) signaling pathway (AID 1159521; active = well fitted curve in the direction sought with a large enough effect in the repeat runs; an effect the other way counts as inactive or inconclusive; note: nearly all actives have a fitted effect of over 50% in size; note: potency is the fitted concentration of half-maximal effect)
Procedure, shortened: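 CHO cells expressing RORγ under a TET-on promoter, luciferase under RORE control. Dox 1 uM final, 16 h; compounds added 2 h prior. Luminescence decrease measured.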

[9] = qHTS assay to identify small molecule antagonists of the retinoid-related orphan receptor gamma (ROR-gamma) signaling pathway - cell viability counter screen (AID 1159520; active = well fitted curve in the direction sought with a large enough effect in the repeat runs; an effect the other way counts as inactive or inconclusive; note: nearly all actives have a fitted effect of over 50% in size)
Procedure, shortened: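 Tet-on ROR gamma CHO cells (1,000/well) were plated 4 hr, given compounds in DMSO for 2 hr at 37 C, then induced with 1 uM final doxycycline for 16 hr. Viability was read as ATP by CellTiter-Glo luminescence after 30 min.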

[10] = target: Retinoic acid receptor RXR-alpha (Homo sapiens) (UniProt P19793); test: qHTS assay to identify small molecule agonists of the RXR signaling pathway (AID 1159527); note: nearly all actives have a fitted effect of over 35% in size
Sequence of Retinoic acid receptor RXR-alpha (Homo sapiens) (P19793 whole entry, looked up): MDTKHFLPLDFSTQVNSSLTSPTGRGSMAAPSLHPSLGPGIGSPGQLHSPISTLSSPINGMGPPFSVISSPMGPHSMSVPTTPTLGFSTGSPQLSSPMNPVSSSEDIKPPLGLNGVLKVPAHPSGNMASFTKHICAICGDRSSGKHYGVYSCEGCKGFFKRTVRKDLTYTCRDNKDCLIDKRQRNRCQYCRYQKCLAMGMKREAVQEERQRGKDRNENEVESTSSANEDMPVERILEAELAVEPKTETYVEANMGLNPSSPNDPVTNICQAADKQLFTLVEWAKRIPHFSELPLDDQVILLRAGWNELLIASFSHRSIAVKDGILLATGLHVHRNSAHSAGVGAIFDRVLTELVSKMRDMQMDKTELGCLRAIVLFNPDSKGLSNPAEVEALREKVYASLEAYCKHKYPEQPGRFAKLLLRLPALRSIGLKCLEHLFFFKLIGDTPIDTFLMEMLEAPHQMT
Procedure, shortened: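 Beta-lactamase reporter assay, agonist format. Engineered HEK 293T line, charcoal-stripped FBS at 2%, overnight (16 hr) exposure, fluorescence at 460 and 530 nm after 405 nm excitation.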

Structure (SMILES) | Potency [1] | Potency [2] | Potency [3] | Potency [4] | Potency [5] | Potency [6] | Potency [7] | Potency [8] | Potency [9] | Potency [10]
CO/N=C(/C1=NOCCO1)c1ccccc1Oc1ncnc(Oc2ccccc2Cl)c1F | inactive | inactive | inactive | inactive | inactive | – | – | – | – | –
FC(F)C(F)(F)OCC(Cn1cncn1)c1ccc(Cl)cc1Cl (stereo not drawn) | inactive | inactive | inactive | inactive | inactive | inactive | – | – | – | –
[Cl-].[Cl-].[Cl-].[Yb+3] | inactive | inactive | inactive | inactive | inactive | – | inactive | – | – | –
COC(=O)c1cc(Oc2ccc(Cl)cc2Cl)ccc1[N+](=O)[O-] | inactive | inactive | inactive | inactive | inactive | inactive | inactive | 54.5 µM (active) | – | –
O=C(NC(=O)c1c(F)cccc1F)Nc1ccc(Oc2ccc(C(F)(F)F)cc2Cl)cc1F | inactive | inactive | inactive | inactive | – | inactive | – | 24.3 µM (active) | – | –
CC(C)Br | inactive | inactive | inactive | inactive | – | inactive | inactive | inactive | – | –
Nc1c(Cl)c(Cl)c(Cl)c(Cl)c1Cl | inactive | inactive | – | – | – | inactive | – | – | inactive | –
COc1c2c(cc3c1OCO3)CCN(C)C2 | inactive | inactive | – | inactive | – | inactive | inactive | inactive | – | inactive
CCCCCCCc1ccc(O)cc1 | inactive | inactive | – | 54.9 µM (active) | – | inactive | – | – | – | –
